# According to the supplement of paper PMC3334620:
# Whole data set: some 33,000 sequences, median “E-score (-0.5 to 0.5)” near -0.035, cut for the highest 2% near 0.34. The full list was thinned out, with the highest values kept by preference.
# Biological target: T1, Mot3 (UniProt P54785)
# T1 sequence: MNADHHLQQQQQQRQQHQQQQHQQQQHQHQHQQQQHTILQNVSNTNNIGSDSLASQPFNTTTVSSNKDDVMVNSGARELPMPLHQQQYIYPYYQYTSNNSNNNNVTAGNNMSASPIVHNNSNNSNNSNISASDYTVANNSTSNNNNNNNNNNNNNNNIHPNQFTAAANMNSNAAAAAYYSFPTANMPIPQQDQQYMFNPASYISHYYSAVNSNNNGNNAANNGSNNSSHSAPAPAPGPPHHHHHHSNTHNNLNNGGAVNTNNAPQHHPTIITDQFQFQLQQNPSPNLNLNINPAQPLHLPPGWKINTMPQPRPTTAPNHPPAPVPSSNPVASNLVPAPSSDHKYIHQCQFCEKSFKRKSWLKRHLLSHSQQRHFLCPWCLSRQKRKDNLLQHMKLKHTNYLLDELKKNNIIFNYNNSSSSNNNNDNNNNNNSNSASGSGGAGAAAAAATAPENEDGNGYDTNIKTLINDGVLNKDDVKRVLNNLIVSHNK
# Test: PBM E-score (8-mer binding enrichment) (E-score (-0.5 to 0.5)); higher = stronger / more preferred TF binding
# Conditions: protein concentration: 200 nM; construct: GST-full length
# Protocol: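 Universal 'all 10-mer' protein binding microarrays (Agilent AMADID 015681) probed with GST-tagged S. cerevisiae TFs (full-length or DBD) made by in vitro transcription/translation (PURExpress), about 100-200 nM. Bound TF was detected with fluorescent anti-GST. Each ungapped 8-mer (which stands for itself and its reverse complement) is scored by the PBM enrichment score (E-score), a modified Wilcoxon-Mann-Whitney statistic from -0.5 to +0.5, computed with the Universal PBM Analysis Suite. Scale: above 0.35 generally sequence-specific binding.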
row,Sequence,PBM E-score
1,AATGAGGT,-0.0627
2,ACAGACGT,0.119
3,CACATGTC,0.196
4,AAGCTAGT,-0.004
5,AAGGTTAC,0.0496
6,ATTGTAAA,0.3
7,ACCTCTCC,-0.144
8,CTCAGGGC,-0.29
9,CGCCACCC,-0.0907
10,CTAGGCAC,0.485
11,ACCCATAA,-0.196
12,AAGGCATA,0.321
13,ATTTCCTA,0.371
14,ACAATTCC,-0.0244
15,GGCACGCC,0.237
16,CGACAGGA,0.0979
17,ATAACACG,0.391
18,CCGGTCAG,-0.335
19,CCGGCAAG,-0.0693
20,CAGACACC,-0.0175
21,ATTACATG,0.435
22,CCTGCCTA,0.244
23,CACACACG,0.159
24,TATACGCA,0.272
25,CTGCAAGA,0.0551

row,Sequence,PBM E-score
1,GGGGGGAC,-0.254
2,CAATACAC,0.331
3,ATTTACAA,0.363
4,AAAGGCAG,0.282
5,GACCTGCA,-0.0447
6,GAGGGACC,-0.298
7,AGGCAAGA,0.477
8,ACAGGTGA,0.0111
9,ATGTAGGC,0.361
10,ATGTTTAC,0.374
11,TGCAGTAA,0.0245
12,GTTACCTA,0.369
13,GGGTAAAA,0.112
14,CTTGCCTA,0.488
15,CCGCTCCG,-0.227
16,GAGCCTGC,0.389
17,ATCAGGCA,0.481
18,GGAAGGTA,0.251
19,ACTACATA,0.325
20,CTTGTAAC,0.281
21,CTACATCA,0.112
22,ATTTAACC,0.0628
23,CGAAGGAG,-0.225
24,GAATTATA,0.0628
25,GTTCTGGA,0.0443

row,Sequence,PBM E-score
1,AAACATGC,0.288
2,CATGTATC,0.277
3,GCCGTGCA,-0.0598
4,AAGGCATC,0.381
5,CATGTCGG,0.222
6,CCCAGATC,-0.111
7,AGTGTAAC,0.128
8,CGGCACCG,-0.0283
9,AACAGAAG,0.0357
10,GATGTCAA,0.144
11,TTACCTAA,0.285
12,CCGTATAG,-0.208
13,GTCATTCA,-0.067
14,CCAGGCAA,0.477
15,AAGTTCAT,-0.132
16,AACCGACA,0.0529
17,ATCACACA,0.143
18,GAGCCTGA,0.26
19,CGACACGC,0.157
20,ACGCCTAC,0.0133
21,TACCCAAA,0.11
22,AATTTCCC,-0.164
23,CGCGTGTC,0.196
24,AAGCACCT,0.0273
25,CATGTAAC,0.382

row,Sequence,PBM E-score
1,CCCTCTCG,-0.33
2,TAGGGGGA,-0.264
3,CTTAGAAA,0.11
4,CTTACATA,0.319
5,CATTACAG,0.287
6,ATAACCCC,-0.207
7,AGAAGGCA,0.475
8,TGGAGGAA,0.0436
9,ACGCATGC,0.169
10,CTTCCTTA,0.146
11,ACATGCGC,0.251
12,CATTCAGC,-0.12
13,CTTCCTGA,-0.0128
14,ATTCTCTC,-0.103
15,CAATGTAC,0.184
16,CAGGCAAC,0.489
17,AGGTAAAT,0.318
18,ATGTAAGC,0.267
19,TCAGGTAA,0.324
20,AACATGAC,0.359
21,ATGTTAAC,0.397
22,CGGCAAGA,-0.115
23,CTTACGTA,0.211
24,CGCGTAAC,0.225
25,GGAGGAAA,0.0847

row,Sequence,PBM E-score
1,GATCTCTA,-0.137
2,AGCTACAT,0.145
3,ATCAGGCG,0.0225
4,ATATTACA,0.332
5,CCACAATA,-0.0891
6,AAGGTAAA,0.334
7,GACCTCGA,-0.139
8,ATTCTGAG,0.0253
9,AAGGTATA,0.113
10,GTGAGCCA,-0.12
11,AATTCCGG,-0.0255
12,ACGCGTAA,0.317
13,TAAATACA,0.366
14,ATGCCTGC,0.407
15,AAGTAACC,0.00035
16,TGGTACAA,0.0168
17,AAATACAA,0.281
18,GCGACGAA,-0.154
19,GAACCTCA,-0.0997
20,CCAGAACG,-0.0663
21,ACACGGGT,0.348
22,TGGAAGAA,0.00562
23,ACACGATG,0.199
24,AGACAGAT,-0.0373
25,ACGTGTCG,0.24

row,Sequence,PBM E-score
1,ACATAGGT,0.282
2,ACAACGGC,-0.0371
3,CTCCTTGA,-0.122
4,TGCAGACA,0.0246
5,CAAGGCAC,0.488
6,GACTGGAA,-0.213
7,ATTAACAA,0.328
8,CGCGTGCC,0.433
9,CATGTTGA,0.401
10,ACGGTTTG,-0.0879
11,CATCAGGG,-0.0517
12,CTCAGGCC,-0.129
13,ATTACGTA,0.354
14,CACATGTG,0.194
15,CGACTTAC,-0.127
16,ATCCATAG,-0.206
17,GTGTAATA,0.375
18,AAATGTAG,0.151
19,ACCAGTAA,0.016
20,CTACTGGC,-0.182
21,GGTACATA,0.238
22,TCCAGGCA,0.463
23,CAAGGTAC,0.376
24,CAGATCGA,-0.213
25,ACAGGAAT,0.107

row,Sequence,PBM E-score
1,AAGCTATA,-0.00123
2,CTCTAGCA,-0.0349
3,CCTGTAAA,0.335
4,TGTTAAAA,0.343
5,CGAAGGAA,0.39
6,AGTTCAGC,-0.141
7,AAGACCAT,-0.234
8,AGTGTTAG,0.0278
9,CCTTCAAG,0.351
10,TACACGGA,0.357
11,GCACAGTA,-0.0809
12,AATTGCGC,0.0861
13,TATTAACA,0.359
14,ACGTCGCC,-0.00307
15,CGCGTAAG,0.299
16,CTAGGTCA,-0.135
17,CATGTAGA,0.39
18,CTTCGGTC,-0.0958
19,ACATGACT,0.211
20,AGGGCAAG,0.13
21,CGCCTCCA,-0.0882
22,CAAGGACC,0.0666
23,AGACGATC,-0.288
24,CAACAACA,0.315
